Data published in PMC5540273 (PLoS ONE, 2017).
Values joined by “and” are separate entries in the source; they are usually repeats but may differ in a detail not shown here. Identical values can stand only once. Like-named read-outs stand apart in the source and are kept apart here.

How the values were obtained:
KIT-autoinhibited = details: concentration: 1 μM, replicates: in singlicate, n = 1
KIT = details: concentration: 1 μM, replicates: in singlicate, n = 1
LATS1 = details: concentration: 1 μM, replicates: in singlicate, n = 1
LATS2 = details: concentration: 1 μM, replicates: in singlicate, n = 1
LCK = details: concentration: 1 μM, replicates: in singlicate, n = 1
LIMK1 = details: concentration: 1 μM, replicates: in singlicate; n = 1
LIMK2 = details: concentration: 1 μM, replicates: in singlicate, n = 1
LKB1 = tested on: T1, LKB1; details: concentration: 1 μM, replicates: in singlicate, n = 1
T1 construct: gene STK11

LOK = tested on: T2, LOK; details: concentration: 1 μM, replicates: in singlicate, n = 1
T2 construct: gene STK10

LRRK2 = details: concentration: 1 μM, replicates: in singlicate, n = 1
LTK = details: concentration: 1 μM, replicates: in singlicate, n = 1
LYN = details: concentration: 1 μM, replicates: in singlicate; n = 1
LZK = tested on: T3, LZK; details: concentration: 1 μM, replicates: in singlicate, n = 1
T3 construct: gene MAP3K13

MAK = details: concentration: 1 μM, replicates: in singlicate; n = 1
MAP3K15 = details: concentration: 1 μM, replicates: in singlicate, n = 1
MAP3K1 = details: concentration: 1 μM, replicates: in singlicate, n = 1
MAP3K2 = details: concentration: 1 μM, replicates: in singlicate, n = 1
MAP3K3 = details: concentration: 1 μM, replicates: in singlicate, n = 1
MAP3K4 = details: concentration: 1 μM, replicates: in singlicate, n = 1
MAP4K2 = details: concentration: 1 μM, replicates: in singlicate, n = 1
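Also: KINOMEscan kinase panel screen.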

SMILES: Cc1nnc(-c2ccc3ncc(-c4ccc(S(C)=O)cc4)n3c2)o1 (centres unmarked)
- %Inh (KIT-autoinhibited): 7%
- %Inh (KIT): 59%
- %Inh (LATS1): 17%
- %Inh (LATS2): 13%
- %Inh (LCK): 0%
- %Inh (LIMK1): 0%
- %Inh (LIMK2): 0%
- %Inh (LKB1): 3%
- %Inh (LOK): 0%
- %Inh (LRRK2): 3%
- %Inh (LTK): 0%
- %Inh (LYN): 18%
- %Inh (LZK): 11%
- %Inh (MAK): 0%
- %Inh (MAP3K15): 19%
- %Inh (MAP3K1): 4%
- %Inh (MAP3K2): 8%
- %Inh (MAP3K3): 5%
- %Inh (MAP3K4): 0%
- %Inh (MAP4K2): 0%

SMILES: NS(=O)(=O)c1cccc(-c2ccc3ncc(N4CCOCC4)nc3c2)c1 [GSK1535721]
- %Inh (KIT-autoinhibited): 15%
- %Inh (KIT): 14%
- %Inh (LATS1): 0%
- %Inh (LATS2): 9%
- %Inh (LCK): 0%
- %Inh (LIMK1): 0%
- %Inh (LIMK2): 15%
- %Inh (LKB1): 3%
- %Inh (LOK): 0%
- %Inh (LRRK2): 0%
- %Inh (LTK): 8%
- %Inh (LYN): 0%
- %Inh (LZK): 23%
- %Inh (MAK): 8%
- %Inh (MAP3K15): 0%
- %Inh (MAP3K1): 0%
- %Inh (MAP3K2): 0%
- %Inh (MAP3K3): 0%
- %Inh (MAP3K4): 0%
- %Inh (MAP4K2): 4%

SMILES: Nc1nc(-c2ccc3c(N)n[nH]c3c2)cc(N2CCCC2)n1 [GSK2227430]
- %Inh (KIT-autoinhibited): 0%
- %Inh (KIT): 12%
- %Inh (LATS1): 0%
- %Inh (LATS2): 5%
- %Inh (LCK): 0%
- %Inh (LIMK1): 0%
- %Inh (LIMK2): 3%
- %Inh (LKB1): 1%
- %Inh (LOK): 0%
- %Inh (LRRK2): 0%
- %Inh (LTK): 0%
- %Inh (LYN): 0%
- %Inh (LZK): 0%
- %Inh (MAK): 27%
- %Inh (MAP3K15): 0%
- %Inh (MAP3K1): 0%
- %Inh (MAP3K2): 0%
- %Inh (MAP3K3): 0%
- %Inh (MAP3K4): 0%
- %Inh (MAP4K2): 0%

SMILES: Cc1nnc(-c2ccc3occ(-c4ccc(C(C)O)cc4)c3c2)o1 (centres unmarked)
- %Inh (KIT-autoinhibited): 0%
- %Inh (KIT): 11%
- %Inh (LATS1): 15%
- %Inh (LATS2): 12%
- %Inh (LCK): 2%
- %Inh (LIMK1): 29%
- %Inh (LIMK2): 0%
- %Inh (LKB1): 7%
- %Inh (LOK): 4%
- %Inh (LRRK2): 4%
- %Inh (LTK): 0%
- %Inh (LYN): 18%
- %Inh (LZK): 0%
- %Inh (MAK): 0%
- %Inh (MAP3K15): 0%
- %Inh (MAP3K1): 10%
- %Inh (MAP3K2): 3%
- %Inh (MAP3K3): 19%
- %Inh (MAP3K4): 9%
- %Inh (MAP4K2): 20%

SMILES: NCCNS(=O)(=O)c1ccc(-c2ccnc3[nH]ccc23)cc1 [GSK977617]
- %Inh (KIT-autoinhibited; 1 µM): 0% and 21%
- %Inh (KIT; 1 µM): 44% and 28%
- %Inh (LATS1; 1 µM): 75% and 70%
- %Inh (LATS2; 1 µM): 95.8% and 95.9%
- %Inh (LCK; 1 µM): 38% and 3%
- %Inh (LIMK1): 0%
- %Inh (LIMK2; 1 µM): 6% and 12%
- %Inh (LKB1; 1 µM): 0% and 2%
- %Inh (LOK; 1 µM): 12% and 0%
- %Inh (LRRK2; 1 µM): 17% and 0%
- %Inh (LTK; 1 µM): 37% and 0%
- %Inh (LYN): 0%
- %Inh (LZK; 1 µM): 22% and 3%
- %Inh (MAK): 0%
- %Inh (MAP3K15; 1 µM): 4% and 0%
- %Inh (MAP3K1; 1 µM): 8% and 11%
- %Inh (MAP3K2; 1 µM): 83% and 72%
- %Inh (MAP3K3; 1 µM): 63% and 56%
- %Inh (MAP3K4; 1 µM): 0% and 21%
- %Inh (MAP4K2; 1 µM): 47% and 38%

SMILES: Cl.Nc1ncnc2occ(-c3ccc(NC(=O)Nc4cc(C(F)(F)F)ccc4F)cc3)c12 [SB-707548]
- %Inh (KIT-autoinhibited): 79%
- %Inh (KIT): 99.9%
- %Inh (LATS1): 0%
- %Inh (LATS2): 40%
- %Inh (LCK): 88%
- %Inh (LIMK1): 25%
- %Inh (LIMK2): 34%
- %Inh (LKB1): 21%
- %Inh (LOK): 99.9%
- %Inh (LRRK2): 2%
- %Inh (LTK): 97.2%
- %Inh (LYN): 75%
- %Inh (LZK): 40%
- %Inh (MAK): 6%
- %Inh (MAP3K15): 5%
- %Inh (MAP3K1): 34%
- %Inh (MAP3K2): 8%
- %Inh (MAP3K3): 17%
- %Inh (MAP3K4): 25%
- %Inh (MAP4K2): 62%

SMILES: CCCCCc1nc2c(N)ncnc2n1CCCCC [SKF-97255]
- %Inh (KIT-autoinhibited): 16%
- %Inh (KIT): 17%
- %Inh (LATS1): 0%
- %Inh (LATS2): 0%
- %Inh (LCK): 5%
- %Inh (LIMK1): 0%
- %Inh (LIMK2): 0%
- %Inh (LKB1): 60%
- %Inh (LOK): 14%
- %Inh (LRRK2): 0%
- %Inh (LTK): 6%
- %Inh (LYN): 0%
- %Inh (LZK): 0%
- %Inh (MAK): 0%
- %Inh (MAP3K15): 0%
- %Inh (MAP3K1): 18%
- %Inh (MAP3K2): 29%
- %Inh (MAP3K3): 0%
- %Inh (MAP3K4): 10%
- %Inh (MAP4K2): 0%

SMILES: COc1cc2c(cc1OC[C@@H](O)CO)ncc1c3ccc(C#N)cc3[nH]c21
- %Inh (KIT-autoinhibited): 48%
- %Inh (KIT): 63%
- %Inh (LATS1): 0%
- %Inh (LATS2): 41%
- %Inh (LCK): 0%
- %Inh (LIMK1): 0%
- %Inh (LIMK2): 0%
- %Inh (LKB1): 0%
- %Inh (LOK): 20%
- %Inh (LRRK2): 93.1%
- %Inh (LTK): 0%
- %Inh (LYN): 0%
- %Inh (LZK): 8%
- %Inh (MAK): 0%
- %Inh (MAP3K15): 42%
- %Inh (MAP3K1): 0%
- %Inh (MAP3K2): 0%
- %Inh (MAP3K3): 6%
- %Inh (MAP3K4): 0%
- %Inh (MAP4K2): 17%

SMILES: COc1ccc(COc2cc(-n3cnc4ccccc43)sc2C(N)=O)cc1 [GSK1024304]
- %Inh (KIT-autoinhibited): 0%
- %Inh (KIT): 23%
- %Inh (LATS1): 0%
- %Inh (LATS2): 0%
- %Inh (LCK): 16%
- %Inh (LIMK1): 10%
- %Inh (LIMK2): 7%
- %Inh (LKB1): 1%
- %Inh (LOK): 0%
- %Inh (LRRK2): 10%
- %Inh (LTK): 6%
- %Inh (LYN): 0%
- %Inh (LZK): 0%
- %Inh (MAK): 0%
- %Inh (MAP3K15): 0%
- %Inh (MAP3K1): 0%
- %Inh (MAP3K2): 0%
- %Inh (MAP3K3): 0%
- %Inh (MAP3K4): 20%
- %Inh (MAP4K2): 0%

SMILES: O=C(NCCCN1CCOCC1)c1cccc(Nc2nccc(Nc3ccc(Oc4ccccc4)cc3)n2)c1 [GW663929]
- %Inh (KIT-autoinhibited): 16%
- %Inh (KIT): 80%
- %Inh (LATS1): 0%
- %Inh (LATS2): 1%
- %Inh (LCK): 99.3%
- %Inh (LIMK1): 21%
- %Inh (LIMK2): 22%
- %Inh (LKB1): 10%
- %Inh (LOK): 23%
- %Inh (LRRK2): 0%
- %Inh (LTK): 0%
- %Inh (LYN): 72%
- %Inh (LZK): 28%
- %Inh (MAK): 36%
- %Inh (MAP3K15): 0%
- %Inh (MAP3K1): 0%
- %Inh (MAP3K2): 0%
- %Inh (MAP3K3): 0%
- %Inh (MAP3K4): 0%
- %Inh (MAP4K2): 13%
